Here are results for nine compounds from PubChem BioAssay (NCATS).

Records with an inconclusive call do not appear. Where a call stands in place of a potency, no number is given. The source made the active and inactive calls. Calls come from the whole dose curve; as a rule, active = well fitted curve in the direction sought with a large enough effect; inconclusive = small, poorly fitted or top-dose-only effect, or another doubt; inactive = no such curve, though single readings can be large; an effect the other way counts as inactive or inconclusive.
Note: nearly all actives have a fitted effect of over 70% in size.

Luciferin 4-monooxygenase (Photinus pyralis), sequence (P08659 whole entry, looked up): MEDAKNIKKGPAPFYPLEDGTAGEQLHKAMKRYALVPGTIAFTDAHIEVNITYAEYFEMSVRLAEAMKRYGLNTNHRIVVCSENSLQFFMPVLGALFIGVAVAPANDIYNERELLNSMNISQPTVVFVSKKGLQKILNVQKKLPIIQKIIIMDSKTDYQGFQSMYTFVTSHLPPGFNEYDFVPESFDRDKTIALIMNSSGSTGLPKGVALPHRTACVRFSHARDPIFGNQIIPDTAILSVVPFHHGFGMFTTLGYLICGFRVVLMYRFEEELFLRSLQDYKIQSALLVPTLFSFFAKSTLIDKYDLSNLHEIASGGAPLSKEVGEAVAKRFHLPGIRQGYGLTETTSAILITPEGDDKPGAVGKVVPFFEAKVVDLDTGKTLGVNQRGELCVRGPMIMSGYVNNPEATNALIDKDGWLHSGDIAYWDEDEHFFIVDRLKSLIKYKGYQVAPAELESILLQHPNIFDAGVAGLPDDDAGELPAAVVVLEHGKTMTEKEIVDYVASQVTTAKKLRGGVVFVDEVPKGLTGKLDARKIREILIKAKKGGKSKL

One experiment concerns the target Luciferin 4-monooxygenase (Photinus pyralis) (UniProt P08659). The experiment in a line: Biochemical firefly luciferase enzyme assay for NPC (AID 624030).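 Note: purified P. pyralis luciferase at 10 nM with luciferin and ATP substrate.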 Conditions: purified P. pyralis luciferase, luminescence, 5 min; series mostly up to 58.6 µM. The procedure, abridged: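 Direct inhibition of firefly luciferase enzyme (10 nM final, 50 mM Tris Acetate) assessed by luminescence within 5 minutes. Percent activity scaled between DMSO and PTC124 positive control, with concentration-effect curves classified by fit quality and response.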
Regarding `COc1ccc(C[C@H](C)NC[C@@H](O)c2ccc(O)c(NC=O)c2)cc1`, the Potency entry is “inactive”. In the case of `CCCCCCCCCCCCCCCCCC[N+](C)(C)CCC[Si](OC)(OC)OC`, the Potency result was “inactive”. In the case of `CCCCCCCCCCCCCC(=O)OCC(COP(=O)([O-])OCC[N+](C)(C)C)OC(=O)CCCCCCCCCCCCC` (centres undefined), the Potency result is “inactive”. Same read-out and setting: under `CC(=O)NCCCS(=O)(=O)O` stands “inactive”; under `CCC(=O)c1ccc2c(c1)N(CCCN1CCN(CCO)CC1)c1ccccc1S2`, “inactive”; under `N=C(N)c1ccc(/C=C/c2ccc(C(=N)N)cc2O)cc1`, “inactive”. Same read-out and setting: the same measure for `CC12CCC(C[N+](C)(CCC[N+](C)(C)C)C1)C2(C)C` (centres undefined): “inactive”; for `CCN(CC)C(=S)S`: “inactive”; for `CC(=O)N[C@@H](C=O)[C@@H](O)[C@H](O)[C@H](O)CO`: “inactive”.

System in the next experiment: not listed separately
The experiment in a line: S16 Schwann cell viability assay (CellTiter-Glo assay) (AID 624031).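 Note: native untransfected S16 rat Schwann cells; cellular ATP luminescence as a viability measure.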 Conditions: S16 rat Schwann cells viability, 24 h; series mostly up to 57.5 µM. In a few lines:
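Concentration-effect curves come from CellTiter-Glo luminescence of S16 rat Schwann cells after 24 h compound exposure. Each reading was normalized to DMSO wells (0%) and wells without cells, and curves were ranked by r2 and response magnitude.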
Regarding `CCCCCCCCCCCCCCCCCC[N+](C)(C)CCC[Si](OC)(OC)OC`, the Potency result is “inactive”.

On to `CCCCCCCCCCCCCC(=O)OCC(COP(=O)([O-])OCC[N+](C)(C)C)OC(=O)CCCCCCCCCCCCC` (centres undefined), for which the Potency result is “inactive”. The same measure, in the same setting: the same measure for `CC(=O)NCCCS(=O)(=O)O`: “inactive”; for `N=C(N)c1ccc(/C=C/c2ccc(C(=N)N)cc2O)cc1`: “inactive”; for `CC12CCC(C[N+](C)(CCC[N+](C)(C)C)C1)C2(C)C` (centres undefined): “inactive”.
